Out of some 2,100 compounds screened, about 760 (36%) were called active.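 How the source made its calls: active means thallium-flux fluorescence traces judged by eye to show enhanced or reduced glutamate response, manual score 1 or -1, so both directions (some results past the limit were not filed as active); inactive means the rest, including fluorescent or raised-baseline compounds.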 A selection follows.
Experiment: thallium influx changes without GIRK channels – cell-based, HEK-293 rmGlu8, no GIRK, thallium flux, counter-screen for GIRK activator project, confirmation (AID 623868);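 further: extra codes mark interference with 3 for fluorescent and 4 for baseline rise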
Conditions: thallium flux fluorescence, at 10 µM, actives lie on both sides, codes: 1 enhancer, -1 blocker, 0 none, thallium stimulus containing EC20 glutamate

Compound | manual score
C=CCN(CC=C)C(=S)NC(=O)c1ccc(C)c(Br)c1 | 1 (active)
C=CCNC(=S)Nc1nc2c(cc1C(=O)OCC)CCCC2 | 1 (active)
COc1cccc(C(=O)Nc2nc(-c3ccccc3)c(-c3ccccc3)o2)c1 | 1 (active)
Oc1c(Cl)cc(Cl)c2c1NCCC2 | 0 (inactive)
Cc1ccc(C(=O)Nc2cnc3ccccn3c2=O)cc1 | 0 (inactive)
Cc1ccc(S(=O)(=O)n2cnc3cc([N+](=O)[O-])ccc32)cc1C | 0 (inactive)
CCc1cc(C(N)=O)c(NC(=O)c2ccc(OC)cc2)s1 | 0 (inactive)
CCOC(=S)NC(=O)c1sc2ccccc2c1Cl | 1 (active)
Cc1ccccc1/C=c1\s/c(=C\C(=O)C(C)(C)C)[nH]c1=O | 0.5 (inactive)
C=CCN1C(=O)/C(=C2/Sc3ccccc3N2C)SC1=Nc1c(C)n[nH]c1C | 0 (inactive)
S=C(N/N=C/c1ccc(Cl)cc1)N1CCOCC1 | 1 (active)
O=C(c1ccc2nccnc2c1)N1CCN(Cc2ccc3c(c2)OCO3)CC1 | 0 (inactive)
C/C(CC(C)(C)C1CCCCC1)=N\NC(N)=S | 0 (inactive)
CCCN(CCC)C(=S)NC(=O)c1ccc(Cl)cc1Cl | 1 (active)
CCCCn1c(-c2ccc(Cl)cc2)nc2c(=O)n(C)c(=O)[nH]c21 | 0 (inactive)
Cc1ccc(C)c(NC(=S)NNC(=O)c2csc3c2CCC(C)C3)c1 (centres undefined) | 1 (active)
CCc1cc(-c2n[nH]c(C)c2-c2nc3ccccc3n2C)c(O)c(CN2CCN(C)CC2)c1O | 0 (inactive)

Compound | manual score
O=C(Cc1ccccc1)N/N=C/c1cccn1-c1ccc([N+](=O)[O-])cc1 | 0 (inactive)
O=C(Nc1nnc(-c2ccco2)o1)c1ccc2ccccc2c1 | 1 (active)
CC(=O)Nc1ccc(SCC(=O)c2cc(C)n(-c3ccccc3F)c2C)cc1 | 0.5 (inactive)
O=C(O)c1cnc(-c2ccccc2)nc1Sc1ccccc1Cl | 0 (inactive)
COC(=O)c1sc(NC(=S)NC(=O)c2ccccc2Cl)nc1C | 1 (active)
Cc1ccccc1CNS(=O)(=O)c1ccc2c(c1)OCCO2 | 0 (inactive)
O=C(Nc1nnc(-c2ccc3c(c2)CCCC3)o1)C1COc2ccccc2O1 (centres undefined) | 1 (active)
CN(C)Cc1c(O)ccc2occ(C(O)c3ccccc3)c12 (centres undefined) | 0 (inactive)
NC(=O)Nc1cccc2ccccc12 | 0 (inactive)
O=C(Nc1ccc2c(c1)OCCO2)NC12CC3CC(CC(C3)C1)C2 | 0 (inactive)
CCN(CC)CCn1c(=S)[nH]c2cc(Cl)ccc2c1=O | 0.5 (inactive)
C/C(=N\NC(=O)c1cccc(F)c1)c1ccc(Br)s1 | 1 (active)
CC1(C)Cc2c(ccc3ccccc23)-c2nnc(-c3cccnc3)n21 | 0 (inactive)
C/C(=N\NC(=S)NC(C)C)c1ccc(Cl)s1 | 1 (active)
Cc1ccc(-n2nc(-c3cccs3)cc2C(=O)NCC2CCCO2)c(C)c1 (centres undefined) | -0.5 (inactive)
COc1cccc(OCCc2c(C)n[nH]c2C)c1 | 0 (inactive)
COc1ccc(Br)cc1CNC(=O)Nc1cccs1 | 0 (inactive)

Source: PubChem BioAssay AID623868 (Vanderbilt High Throughput Screening Facility, 2012)
